Measured values from PubChem BioAssay (NCI).
This is part of a sample that, as a whole, favours compounds with a hit. Of some 83,000 tested, about 20% had one in any assay.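 Negative percent growth values reflect cell death: -40 means 40% of the cells present at the start died, and -100 means all died.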 The source made the active and inactive calls. How the source made its calls: active means growth percent below 10; inactive means the rest.

What was measured:
Assay in all cases: NCI-60 one-dose screen, 48 h (100 = growth as untreated, 0 = no growth, -100 = all killed)
Details in all cases: 10 µM unless noted
SR leukemia = tested on: SR leukemia
RPMI-8226 leukemia = tested on: RPMI-8226 leukemia
OVCAR-8 ovarian = tested on: OVCAR-8 ovarian
OVCAR-5 ovarian = tested on: OVCAR-5 ovarian
OVCAR-4 ovarian = tested on: OVCAR-4 ovarian
SK-OV-3 ovarian = tested on: SK-OV-3 ovarian
IGROV1 ovarian = tested on: IGROV1 ovarian
OVCAR-3 ovarian = tested on: OVCAR-3 ovarian
HS 578T breast = tested on: HS 578T breast
NCI/ADR-RES ovarian = tested on: NCI/ADR-RES ovarian
T-47D breast = tested on: T-47D breast
BT-549 breast = tested on: BT-549 breast
MDA-MB-435 melanoma = tested on: MDA-MB-435 melanoma
SW-620 colon = tested on: SW-620 colon
MCF7 breast = tested on: MCF7 breast
HCT-116 colon = tested on: HCT-116 colon
HCC-2998 colon = tested on: HCC-2998 colon
KM12 colon = tested on: KM12 colon

Measured: growth

COCCNC(=O)Cc1cc(-c2ccc(Cl)cc2)n(-c2ccccc2)c1C
inactive: SR leukemia 61.9% | RPMI-8226 leukemia 63% | OVCAR-8 ovarian 85.8% | OVCAR-5 ovarian 90% | OVCAR-4 ovarian 67.1% | SK-OV-3 ovarian 95% | IGROV1 ovarian 88.6% | OVCAR-3 ovarian 116% | HS 578T breast 107% | NCI/ADR-RES ovarian 86.1% | T-47D breast 56.3% | BT-549 breast 83.5% | MDA-MB-435 melanoma 93.7% | SW-620 colon 94.9% | MCF7 breast 88.6% | HCT-116 colon 80.4% | HCC-2998 colon 99.3% | KM12 colon 91.7%

Cc1ccc2nc(/C=C/c3ccc(N(C)C)cc3)cc(C)c2c1
active: OVCAR-3 ovarian -2.23% | MDA-MB-435 melanoma -5.17%
inactive: SR leukemia 22.1% | RPMI-8226 leukemia 34.1% | OVCAR-8 ovarian 41.4% | OVCAR-5 ovarian 73.1% | OVCAR-4 ovarian 85.5% | SK-OV-3 ovarian 31.4% | IGROV1 ovarian 49% | HS 578T breast 34.9% | NCI/ADR-RES ovarian 25.2% | T-47D breast 34.7% | BT-549 breast 32.3% | SW-620 colon 10.9% | MCF7 breast 10.1% | HCT-116 colon 22.8% | HCC-2998 colon 63.9% | KM12 colon 21.5%

Cc1[nH]c(C2CC(c3ccc(C(F)(F)F)c(F)c3)=NN2C)c(C)c1C(=O)NCC(F)(F)F (stereo unspecified)
inactive: SR leukemia 92.9% | RPMI-8226 leukemia 92.4% | OVCAR-8 ovarian 94.8% | OVCAR-5 ovarian 98.4% | OVCAR-4 ovarian 90.9% | SK-OV-3 ovarian 105% | IGROV1 ovarian 79.9% | OVCAR-3 ovarian 107% | HS 578T breast 95.9% | NCI/ADR-RES ovarian 98.8% | T-47D breast 93.9% | BT-549 breast 107% | MDA-MB-435 melanoma 100% | SW-620 colon 103% | MCF7 breast 80.7% | HCT-116 colon 101% | HCC-2998 colon 105% | KM12 colon 97.8%

O=C(Nc1cccc(Cl)c1)Oc1c(Cl)c(Cl)c(Cl)c(Cl)c1Cl
inactive: SR leukemia 96.3% | RPMI-8226 leukemia 95.4% | OVCAR-8 ovarian 98.9% | OVCAR-5 ovarian 95.2% | OVCAR-4 ovarian 89% | SK-OV-3 ovarian 85% | IGROV1 ovarian 87.8% | OVCAR-3 ovarian 101% | HS 578T breast 82.8% | NCI/ADR-RES ovarian 103% | T-47D breast 80.1% | BT-549 breast 88.5% | MDA-MB-435 melanoma 98.7% | SW-620 colon 100% | MCF7 breast 84.9% | HCT-116 colon 95.7% | HCC-2998 colon 119% | KM12 colon 102%

C=C1C(=O)O[C@H]2[C@H]1CC/C(CNC(=O)/C=C/c1cc(OC)c(OC)c(OC)c1)=C\CC[C@@]1(C)O[C@@H]21
inactive: OVCAR-5 ovarian 15.9% | OVCAR-4 ovarian 14.7% | SK-OV-3 ovarian 64.6% | IGROV1 ovarian 17.8% | HS 578T breast 24.2% | NCI/ADR-RES ovarian 76.7% | KM12 colon 38.8%
active: SR leukemia -13.8% | RPMI-8226 leukemia -5.59% | OVCAR-8 ovarian 5.04% | OVCAR-3 ovarian -57.5% | T-47D breast -65% | BT-549 breast -17.8% | MDA-MB-435 melanoma -60.3% | SW-620 colon -21.6% | MCF7 breast -8.09% | HCT-116 colon -65.6% | HCC-2998 colon -79%

CC(=O)/C(Br)=C/c1ccc(Br)o1
active: SR leukemia -18.2% | HCT-116 colon -66.2%
inactive: RPMI-8226 leukemia 67.1% | OVCAR-8 ovarian 79% | OVCAR-5 ovarian 95.6% | OVCAR-4 ovarian 86.1% | SK-OV-3 ovarian 104% | IGROV1 ovarian 86.9% | OVCAR-3 ovarian 23.5% | HS 578T breast 26.7% | NCI/ADR-RES ovarian 93.9% | T-47D breast 44.8% | BT-549 breast 52.1% | MDA-MB-435 melanoma 62.4% | SW-620 colon 15.4% | MCF7 breast 33% | HCC-2998 colon 93.4% | KM12 colon 105%

COc1nc2ccccc2cc1/C=[N+](\[O-])c1ccccc1
inactive: SR leukemia 21.5% | RPMI-8226 leukemia 14.2% | OVCAR-8 ovarian 37.3% | OVCAR-5 ovarian 97.4% | OVCAR-4 ovarian 74.3% | SK-OV-3 ovarian 87.3% | IGROV1 ovarian 86.7% | OVCAR-3 ovarian 86.2% | HS 578T breast 81.5% | NCI/ADR-RES ovarian 44.9% | T-47D breast 58.9% | BT-549 breast 86.7% | MDA-MB-435 melanoma 42.2% | SW-620 colon 28.4% | MCF7 breast 28.6% | HCT-116 colon 10.2% | HCC-2998 colon 105% | KM12 colon 84%

CC(C)c1nc(N(C)S(C)(=O)=O)nc(-c2ccc(F)cc2)c1/C=C/C(=O)C[C@@H](O)CC(=O)O
inactive: SR leukemia 105% | RPMI-8226 leukemia 107% | OVCAR-8 ovarian 94.2% | OVCAR-5 ovarian 106% | OVCAR-4 ovarian 113% | SK-OV-3 ovarian 102% | IGROV1 ovarian 105% | OVCAR-3 ovarian 111% | HS 578T breast 102% | NCI/ADR-RES ovarian 107% | T-47D breast 101% | BT-549 breast 94.2% | MDA-MB-435 melanoma 103% | SW-620 colon 108% | MCF7 breast 97.2% | HCT-116 colon 91.1% | HCC-2998 colon 98.2% | KM12 colon 97.1%

CC(C)(C)n1cc(-c2ccnc(NCCNS(=O)(=O)c3ccc(C(F)(F)F)cc3)c2)c(-c2ccccc2)n1
inactive: SR leukemia 35.9% | RPMI-8226 leukemia 81.1% | OVCAR-8 ovarian 89.2% | OVCAR-5 ovarian 108% | OVCAR-4 ovarian 84.8% | SK-OV-3 ovarian 97.8% | IGROV1 ovarian 97.3% | OVCAR-3 ovarian 94.5% | HS 578T breast 99.6% | NCI/ADR-RES ovarian 91.5% | T-47D breast 62.5% | BT-549 breast 93.7% | MDA-MB-435 melanoma 100% | SW-620 colon 99.2% | MCF7 breast 63% | HCT-116 colon 58.9% | HCC-2998 colon 111% | KM12 colon 96.7%

CN1C(=O)N(C)C2C1NN=c1s/c(=C\c3ccc(F)cc3)c(=O)n12 (stereo unspecified)
inactive: SR leukemia 26.8% | RPMI-8226 leukemia 66.5% | OVCAR-8 ovarian 29.5% | OVCAR-5 ovarian 48.6% | OVCAR-4 ovarian 28.6% | SK-OV-3 ovarian 33.1% | IGROV1 ovarian 11% | HS 578T breast 14.8% | NCI/ADR-RES ovarian 10.3% | T-47D breast 13.3% | BT-549 breast 44.2% | SW-620 colon 10.2% | HCC-2998 colon 57.8% | KM12 colon 18.9%
active: OVCAR-3 ovarian 7.29% | MDA-MB-435 melanoma -19% | MCF7 breast 4.25% | HCT-116 colon 4.86%

Cc1cc(C)n(C(=O)CSc2nc3sc4c(c3c(=O)n2-c2ccccc2)CCCCC4)n1
inactive: SR leukemia 97.8% | RPMI-8226 leukemia 103% | OVCAR-8 ovarian 100% | OVCAR-5 ovarian 105% | OVCAR-4 ovarian 94.2% | SK-OV-3 ovarian 99% | IGROV1 ovarian 107% | OVCAR-3 ovarian 104% | HS 578T breast 96.8% | NCI/ADR-RES ovarian 104% | T-47D breast 89.9% | BT-549 breast 100% | MDA-MB-435 melanoma 105% | SW-620 colon 102% | MCF7 breast 95.1% | HCT-116 colon 104% | HCC-2998 colon 109% | KM12 colon 105%

N#C/C(=N\Nc1ccccc1)C(=O)Nc1cc(-c2ccccc2)nn1-c1ccccc1
inactive: SR leukemia 62.3% | RPMI-8226 leukemia 18.5% | OVCAR-8 ovarian 40.6% | OVCAR-5 ovarian 72.2% | OVCAR-4 ovarian 22.1% | SK-OV-3 ovarian 31.3% | IGROV1 ovarian 30.6% | OVCAR-3 ovarian 12.4% | HS 578T breast 41.9% | NCI/ADR-RES ovarian 41.5% | BT-549 breast 16.2% | MDA-MB-435 melanoma 30.3% | SW-620 colon 20.2% | MCF7 breast 16.4% | HCT-116 colon 16.1% | HCC-2998 colon 40.7% | KM12 colon 36.8%
active: T-47D breast 9.7%

Cc1csc(Nc2nc(-c3cccc(Cl)c3)nc(C(Cl)(Cl)Cl)n2)n1
inactive: SR leukemia 58.9% | RPMI-8226 leukemia 13.8% | OVCAR-8 ovarian 58.6% | OVCAR-5 ovarian 46.8% | OVCAR-4 ovarian 70.1% | SK-OV-3 ovarian 70.8% | IGROV1 ovarian 83.1% | HS 578T breast 43.5% | NCI/ADR-RES ovarian 51.6% | BT-549 breast 96.8% | MDA-MB-435 melanoma 54.1% | SW-620 colon 42.4% | MCF7 breast 20.7% | HCT-116 colon 37.9% | KM12 colon 13.8%
active: OVCAR-3 ovarian -18.4% | T-47D breast 5.33% | HCC-2998 colon 7.13%

C[C@H]1c2ccccc2CN1CCCOc1cc2c(cc1OCC1CC1)C1(CCCC1)C(N)=N2
inactive: SR leukemia 13.8% | RPMI-8226 leukemia 17.6% | OVCAR-8 ovarian 65.9% | OVCAR-5 ovarian 70.5% | OVCAR-4 ovarian 48.8% | SK-OV-3 ovarian 90.2% | IGROV1 ovarian 54.8% | OVCAR-3 ovarian 76.9% | HS 578T breast 56% | NCI/ADR-RES ovarian 68% | BT-549 breast 78% | MDA-MB-435 melanoma 36.4% | SW-620 colon 15% | MCF7 breast 22.5% | KM12 colon 49.6%
active: T-47D breast 0.245% | HCT-116 colon 7.48% | HCC-2998 colon -55.3%

CCCCCCCCOC(=O)c1c(C)[nH]c(/C=C2\N=C(c3ccc[nH]3)C=C2OC)c1C
active: RPMI-8226 leukemia -21% | OVCAR-8 ovarian 4.86% | OVCAR-4 ovarian 4.99% | OVCAR-3 ovarian -38.6% | HS 578T breast -27.8% | T-47D breast 4.23% | MDA-MB-435 melanoma -19.4% | SW-620 colon 5.83% | MCF7 breast -58.1% | HCT-116 colon -83.5% | HCC-2998 colon -26.4% | KM12 colon 0.693%
inactive: SR leukemia 14.1% | OVCAR-5 ovarian 15.2% | SK-OV-3 ovarian 20.8% | IGROV1 ovarian 10.1% | NCI/ADR-RES ovarian 15.9% | BT-549 breast 10.4%

Cc1ccc(C(F)(F)F)cc1N1CCN(C(=O)[C@H]2C[C@H]2c2ccc(C(F)(F)F)nc2)CC1
inactive: SR leukemia 76% | RPMI-8226 leukemia 66.1% | OVCAR-8 ovarian 89.9% | OVCAR-5 ovarian 85.6% | OVCAR-4 ovarian 92% | SK-OV-3 ovarian 84.2% | IGROV1 ovarian 74.7% | OVCAR-3 ovarian 93.4% | HS 578T breast 91.4% | NCI/ADR-RES ovarian 91.6% | T-47D breast 68.4% | BT-549 breast 88.2% | MDA-MB-435 melanoma 103% | SW-620 colon 105% | MCF7 breast 91.2% | HCT-116 colon 93.4% | HCC-2998 colon 101% | KM12 colon 91.8%

CCOc1cc(\C=N/N=C(N)/C(N)=N\N=C/c2ccc(O)c(OCC)c2)ccc1O
inactive: SR leukemia 88.8% | RPMI-8226 leukemia 94.8% | OVCAR-8 ovarian 67.9% | OVCAR-5 ovarian 115% | OVCAR-4 ovarian 105% | SK-OV-3 ovarian 113% | IGROV1 ovarian 129% | OVCAR-3 ovarian 113% | HS 578T breast 113% | NCI/ADR-RES ovarian 98.7% | T-47D breast 47.4% | BT-549 breast 93.1% | MDA-MB-435 melanoma 98.7% | SW-620 colon 108% | MCF7 breast 91.5% | HCT-116 colon 99.6% | HCC-2998 colon 98.6% | KM12 colon 101%
